Results on 19 molecules are retold here after PubChem BioAssay (EPA / NIEHS).

Calls of active or inactive are those of the source. The calls were made as follows, unless noted: active = hit-call score of the fitted dose curve at least 0.9, where 1 is the maximum; inactive = score below 0.9.

A short description of experiment [1]: CCTE_Padilla_ZF_Score.Craniofacial: CCTE's 144 Hour Post-fertilization zebrafish Assay Score for Craniofacial Malformation, Padilla Lab (AID 2284405). The method, boiled down: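 Wild-type zebrafish embryos (with chorions), one per well in 10% Hanks', were dosed at 6–8 hpf in sealed plates and kept at 26C. They were rinsed at 5 dpf. At 6 dpf two blinded assessors scored craniofacial malformations by brightfield stereomicroscopy.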

The nature of experiment [2]: CCTE_Padilla_ZF_Score.Edema: CCTE's 144 Hour Post-fertilization zebrafish Assay Score for Edema Malformation, Padilla Lab (AID 2284406). The method, boiled down: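 Wild-type zebrafish embryos, one per well in Hanks' solution, dosed at 6-8 hpf, sealed and reared at 26C on a 14:10 h cycle; rinsed on 5 dpf. At 6 dpf, blinded assessors scored edema by stereomicroscopy.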

Experiment [3] is described as follows: CCTE_Padilla_ZF_Score.Spine: CCTE's 144 Hour Post-fertilization zebrafish Assay Score for Spine Malformation, Padilla Lab (AID 2284407). The method, boiled down:
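Wild-type zebrafish embryos, one per well in Hanks' solution, dosed at 6–8 hpf in sealed plates at 26C, 14:10 h light:dark; rinsed at 5 dpf. Two blinded assessors scored spinal defects by stereomicroscopy at 6 dpf; fitted versus DMSO.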

Experiment [4] is described as follows: CCTE_Padilla_ZF_Score.Swim_bladder: CCTE's 144 Hour Post-fertilization zebrafish Assay Score for Swim Bladder Malformation, Padilla Lab (AID 2284408). The method, boiled down:
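Wild-type zebrafish embryos, one per well in 10% Hanks', dosed at 6–8 hpf, sealed, reared at 26C and rinsed at 5 dpf. Blinded assessors scored uninflated swim bladder by stereomicroscopy at 6 dpf, relative to DMSO.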

Experiment [5] is described as follows: CCTE_Padilla_ZF_Score.Position: CCTE's 144 Hour Post-fertilization zebrafish Assay Score for Position, Padilla Lab (AID 2284409). In outline: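 Wild-type zebrafish embryos (with chorions) exposed singly from 6–8 hpf in sealed wells of Hanks' solution at 26C, rinsed at 5 dpf. At 6 dpf, blinded assessors scored abnormal water-column position by brightfield stereomicroscopy, relative to DMSO.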

Experiment [6] in a line: CCTE_Padilla_ZF_Score.Living: CCTE's 144 Hour Post-fertilization zebrafish Assay Score for Viability, Padilla Lab (AID 2284410).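 Also: larval death at 6 dpf judged by absent heartbeat or coagulation.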 The method, boiled down: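 Wild-type zebrafish embryos were exposed singly from 6–8 hpf in sealed wells of Hanks' solution at 26C, then rinsed at 5 dpf. At 6 dpf, blinded assessors scored mortality (no heartbeat or coagulation) by stereomicroscopy, fitted against DMSO.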

The nature of experiment [7]: CCTE_Padilla_ZF_Score.General: CCTE's 144 Hour Post-fertilization zebrafish Assay Score for General Malformation, Padilla Lab (AID 2284411). The method, boiled down: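 Wild-type zebrafish embryos were plated singly at 6-8 hpf in 10% Hanks' and exposed in sealed wells at 26C until rinsed on 5 dpf. At 6 dpf two blinded assessors scored mortality, hatching and malformations by stereomicroscopy; gain-of-signal versus DMSO.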

Experiment [8] deals with SERPINA7 (gene 6906). The experiment in a line: CCTE_GLTED_hTBG: CCTE's human Thyroxine-binding Globulin (TBG) Inhibition Assay, Great Lakes Toxicology and Ecology Division (GLTED) Lab (AID 2284343; active = hit-call score of the fitted dose curve at least 0.9, where 1 is the maximum;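 also: active chemicals lower fluorescence versus DMSO baseline by displacing probe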). In outline:
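Measures how far test chemicals displace ANSA bound to purified human TBG. The read-out is fluorescence at 380 nm excitation and 475 nm emission, taken after 2 h of incubation.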

`C=CCOC(F)(C(F)(F)F)C(F)(F)F`: the call in experiment [1], in experiment [2], in experiment [3], in experiment [4], in experiment [5] and in experiment [6] was inactive. In addition, the result in experiment [7] was inactive.

As to `Oc1cc(Cl)c(Cl)cc1Cl`, the AC50 in experiment [8] was 40.8 µM (active).

Turning to `CC(C=O)Cc1ccc2c(c1)OCO2` (centres undefined), in experiment [7], the molecule was classed as inactive.

As to `Cc1ccc2nc3sc(=O)sc3nc2c1`, the AC50 in experiment [7] was 0.563 µM (active).

Turning to `OC(Cc1ccccc1Cl)(Cn1cncn1)C1(Cl)CC1` (centres undefined), the molecule was called inactive in experiment [7].

Turning to `Oc1c(Br)cc(Br)cc1Br`, the concentration at half-maximal activity (AC50) in experiment [8] was 10.3 µM (active); in experiment [7], 2.31 µM (active).

As to `Nc1c(Oc2ccccc2)cc(O)c2c1C(=O)c1ccccc1C2=O`, in experiment [7], the AC50 was 14 µM (active).

`CC(F)(F)CC(F)(F)F`: the result in experiment [1], in experiment [2], in experiment [3], in experiment [4], in experiment [5] and in experiment [6] was inactive. Further, in experiment [7], the molecule was classed as inactive.

Turning to `CCCCCCCCCCCCN(C)C`, the molecule was classed as inactive in experiment [7].

On to `COC(F)(C(F)(F)C(F)(F)F)C(F)(C(F)(F)F)C(F)(F)F` (centres undefined), for which the molecule was classed as inactive in experiment [1], in experiment [2], in experiment [3], in experiment [4], in experiment [5] and in experiment [6]. Further, the outcome in experiment [7] was inactive.

Take `Cc1ccccc1OP(=O)(Oc1ccccc1)Oc1ccccc1`: the AC50 in experiment [7] was 2.78 µM (active).

For the molecule `Cc1cccc(OP(=O)(Oc2cccc(C)c2)Oc2cccc(C)c2)c1`, in experiment [7], the molecule was classed as inactive.

`O=S(=O)(c1ccc(Cl)cc1)c1cc(Cl)c(Cl)cc1Cl`: the AC50 in experiment [7] was 27.5 µM (active).

Turning to `CCCCCCCCCCBr`, in experiment [7], the call was inactive.

In the case of `O=C(O)COc1cc(Cl)c(Cl)cc1Cl`, the concentration at half-maximal activity (AC50) in experiment [8] was 45.6 µM (active).

As for `O=C1C=CC(=O)c2ccccc21`, in experiment [7], the molecule was classed as inactive.

For `O=S(=O)(F)C(F)(F)C(F)(F)C(F)(F)C(F)(F)F`, the call in experiment [1], in experiment [2], in experiment [3], in experiment [4], in experiment [5] and in experiment [6] was inactive. Also, the outcome in experiment [7] was inactive.

As for `CCN(CC)C(=O)C(Cl)=C(C)OP(=O)(OC)OC`, the call in experiment [7] was inactive.

Consider `CCOC(=O)C(SP(=S)(OC)OC)c1ccccc1` (centres undefined), for which the AC50 in experiment [7] was 8.89 µM (active).

The term AC50 denotes the midpoint of the concentration-response curve, whichever way the signal moves.
